Results filed as inconclusive are left out. A call without a number means that no potency is given here. Active and inactive are the calls of the source. Calls follow the shape of the dose curve; as a rule, active = well fitted activation curve with a large enough effect; inconclusive = small, poorly fitted or top-dose-only effect; inactive = flat fitted curve, though single readings scatter.
assay: qHTS for Inhibitors of Cell Surface uPA Generation: FP59 Counterscreen for Cherry-picked Compounds; conditions: FP59 anthrax toxin cytotoxicity counterscreen, cells; series mostly up to 115 µM

Row | SMILES | Potency
1 | CCn1nc(C)c(CNC(=O)C2CCC(=O)N(CCc3ccc(OC)cc3)C2)c1C (stereo unspecified) | inactive
2 | COc1ccc(CCNC(=O)CSc2nc(N)c3c(C)c(C)oc3n2)cc1OC | inactive
3 | CC(=O)NS(=O)(=O)c1ccc(NC(=O)c2cccc(OCc3c(C)noc3C)c2)cc1 | inactive
4 | CCCCN(CC(=O)Nc1cccc(S(=O)(=O)N2CCCC2)c1)Cc1nc2ccccc2c(=O)[nH]1 | inactive
5 | Clc1ccccc1N1CCN(c2ncnc3nc[nH]c23)CC1 | inactive
6 | Cn1nc(C(C)(C)C)c([N+](=O)[O-])c1C(=O)N1CCOCC1 | inactive
7 | COc1ccc(-c2cc3nc(C)cc(-c4ccc(OC)cc4)n3n2)cc1 | inactive
8 | CN(c1ccccc1)S(=O)(=O)c1ccc(C(=O)Nc2nnc(C3CC3)o2)cc1 | inactive
9 | Nc1cc(=O)[nH]c(SCC(=O)Nc2cccc([N+](=O)[O-])c2)n1 | inactive
10 | CC1(C)CC(CCC(=O)NC(=S)Nc2ccccc2Cl)C(=O)O1 (stereo unspecified) | inactive
11 | CCCCN(CC(=O)NCc1ccc(F)cc1)C(=O)c1ccco1 | inactive
12 | CC1CN(C(=O)CCC(=O)NCc2ccccc2)c2ccccc2S1 (stereo unspecified) | inactive
13 | CCN(C(=O)CSc1ncnc2sccc12)c1c(N)n(Cc2ccccc2)c(=O)[nH]c1=O | inactive
14 | C=CC1=C(C(=O)O)N2C(=O)[C@@H](NC(=O)/C(=N\O)c3csc(N)n3)[C@H]2SC1 (stereo in doubt) | inactive
15 | COc1ccc(C(=O)NC(=S)Nc2ccc(NC(=O)c3ccco3)cc2)cc1[N+](=O)[O-] | inactive
16 | Cc1nc(SCc2nc3ccccc3[nH]2)c2oc3cc([N+](=O)[O-])ccc3c2n1 | inactive

Source: PubChem BioAssay AID720517 (National Center for Advancing Translational Sciences (NCATS), 2013)
